“And” between values parts separate entries of the source, which are not always exact repeats. Equal entries are not always repeated. Records with an inconclusive call do not appear. A call without a number means that no potency is given here. More than one record can exist for a structure, and the calls need not agree. The source made the active and inactive calls. Unless noted, the call rests on the fitted dose curve; in most records, active means well fitted curve in the direction sought with a large enough effect in the repeat runs; inconclusive means weak or mixed curves; inactive means flat fitted curve, though single readings scatter.
Tests used:
[1] = qHTS assay to test for compound auto fluorescence at 535 nm (green) in HEK293 cells (AID 720680)
[2] = qHTS assay to test for compound auto fluorescence at 460 nm (blue) in HEK293 cell free culture (AID 720681)
In short: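 Blue fluorescence (Ex 405/Em 460 nm, triamterene-equivalent) was read immediately after pin transfer of compound or DMSO into medium (DMEM, 10% FBS) without cells.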

[3] = qHTS assay to test for compound auto fluorescence at 535 nm (green) in HEK293 cell free culture (AID 720682)
In short: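 Read-out: 485/535 nm fluorescence intensity, calibrated against fluorescein. Medium only (DMEM + 10% FBS, no cells); test compound or DMSO vehicle added by pintool before plate reading.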

[4] = qHTS assay to test for compound auto fluorescence at 590 nm (red) in HepG2 cell free culture (AID 720684)
In short: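 Plate contents were MEM with 10% FBS plus test compound or DMSO, no cells. Fluorescence was recorded with 540 nm excitation and 590 nm emission.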

[5] = qHTS assay to test for compound auto fluorescence at 460 nm (blue) in HepG2 cell free culture (AID 720685)
In short: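 Compound (23 nL) or DMSO pinned into cell-free MEM with 10% FBS; blue fluorescence read at 405/460 nm excitation/emission, expressed as auto-fluorescence equivalency to triamterene.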

[6] = qHTS assay to test for compound auto fluorescence at 535 nm (green) in HepG2 cell free culture (AID 720686)
[7] = qHTS assay to test for compound auto fluorescence at 460 nm (blue) in HepG2 cells (AID 720687)
In short: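 Blue-channel autofluorescence (Ex/Em 405/460 nm, triamterene-equivalent) was measured after 1 hr compound exposure at 37 C, 5% CO2. Cells were HepG2, plated overnight at 37 C in MEM plus 10% FBS.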

[8] = biological target: Glucocorticoid receptor (Homo sapiens) (UniProt P04150); test: qHTS assay to identify small molecule agonists of the glucocorticoid receptor (GR) signaling pathway (AID 720691; active means well fitted activation curve with a large enough effect in the signal ratio in the repeat runs, not every such curve was filed as active; the % refers to the signal ratio)
In short: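 Reporter read-out: fluorescence intensity following 2 h room-temperature LiveBLAzer B/G FRET substrate loading. Prior step: GR-bla HeLa cells held 4 h, then treated 18 h at 37 C.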

[9] = biological target: Glucocorticoid receptor (Homo sapiens) (UniProt P04150); test: qHTS assay to identify small molecule antagonists of the glucocorticoid receptor (GR) signaling pathway (AID 720692; active means well fitted inhibition curve with a large enough effect in the signal ratio in the repeat runs, not every such curve was filed as active; the % refers to the signal ratio; further: potency means the concentration at half of the fitted maximal effect)
In short: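 Dexamethasone (5 nM final) stimulated a stably integrated GRE-beta-lactamase reporter in HeLa cells during 18 h co-incubation with compounds; signal was quantified as fluorescence intensity of B/G FRET substrate after 2 h.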

[10] = qHTS assay to test for compound auto fluorescence at 590 nm (red) in HEK293 cell free culture (AID 720683)
In short: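 Red-channel autofluorescence of compounds in culture medium (DMEM, 10% FBS), no cells, measured at 540/590 nm. Rose Bengal sodium is the reference fluorophore for equivalence.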

Glucocorticoid receptor (Homo sapiens), sequence (P04150 whole entry, looked up): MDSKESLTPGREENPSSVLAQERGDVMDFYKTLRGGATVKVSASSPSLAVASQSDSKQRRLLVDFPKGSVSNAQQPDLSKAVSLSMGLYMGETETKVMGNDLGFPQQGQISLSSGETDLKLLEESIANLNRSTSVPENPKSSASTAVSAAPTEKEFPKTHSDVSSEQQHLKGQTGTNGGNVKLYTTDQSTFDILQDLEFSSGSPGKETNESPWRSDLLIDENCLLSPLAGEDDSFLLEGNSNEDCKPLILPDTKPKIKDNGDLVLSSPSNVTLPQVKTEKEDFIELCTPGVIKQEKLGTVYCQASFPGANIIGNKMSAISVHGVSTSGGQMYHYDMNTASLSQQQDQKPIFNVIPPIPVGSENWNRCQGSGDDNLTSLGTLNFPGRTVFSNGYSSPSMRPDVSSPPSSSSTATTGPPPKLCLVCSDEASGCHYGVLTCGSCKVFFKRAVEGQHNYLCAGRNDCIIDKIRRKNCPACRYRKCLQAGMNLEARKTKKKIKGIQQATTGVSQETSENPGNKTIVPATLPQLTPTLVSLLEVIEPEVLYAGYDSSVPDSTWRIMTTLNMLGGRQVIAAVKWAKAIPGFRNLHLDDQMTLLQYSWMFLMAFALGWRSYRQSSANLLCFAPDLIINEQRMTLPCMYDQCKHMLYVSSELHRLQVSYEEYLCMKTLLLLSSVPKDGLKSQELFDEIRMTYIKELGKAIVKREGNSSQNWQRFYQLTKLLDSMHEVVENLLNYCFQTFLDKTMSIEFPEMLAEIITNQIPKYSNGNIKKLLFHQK

Compound	outcome [1]	outcome [2]	outcome [3]	outcome [4]	outcome [5]	outcome [6]	outcome [7]	Potency [8]	Potency [9]	outcome [10]
CCC(=O)O[C@H]1CC[C@H]2[C@@H]3CCC4=CC(=O)CC[C@]4(C)[C@H]3CC[C@]12C	inactive	inactive	inactive	inactive	inactive	inactive	inactive	inactive	5.12 µM (active) and 4.9 µM (active)	
CN(C)C(=O)Nc1ccc(Cl)cc1	inactive	inactive	inactive	inactive	inactive	inactive	inactive	inactive	inactive	
CCCCN(CC)c1c([N+](=O)[O-])cc(C(F)(F)F)cc1[N+](=O)[O-]	inactive	inactive	inactive	inactive	inactive	inactive	inactive	inactive	inactive	
COP(=O)(OC)OC	inactive	inactive	inactive	inactive	inactive	inactive	inactive	inactive	inactive	inactive
ClC1C(Cl)C(Cl)C(Cl)C(Cl)C1Cl (stereo not given)		inactive	inactive	inactive	inactive	inactive	inactive			inactive
c1ccc(NNc2ccccc2)cc1	inactive	inactive	inactive	inactive	inactive	inactive	inactive	inactive	inactive	
Clc1nc(Cl)nc(Cl)n1	inactive	inactive	inactive	inactive	inactive	inactive	inactive	inactive	inactive	inactive
NNC(N)=S	inactive	inactive	inactive	inactive	inactive	inactive	inactive	inactive	inactive	
N#Cc1cc(Br)c(O)c(Br)c1	inactive	inactive	inactive	inactive	inactive	inactive	inactive	inactive		
Cc1ccc2c(c1N)C(=O)c1ccccc1C2=O	inactive	inactive	inactive	inactive	inactive	inactive	inactive	inactive		
Nc1ccncc1	inactive	inactive	inactive	inactive	inactive	inactive	inactive			
CCCCC(CC)COC(=O)c1ccc(C(=O)OCC(CC)CCCC)c(C(=O)OCC(CC)CCCC)c1 (stereo not given)	inactive	inactive	inactive	inactive	inactive	inactive	inactive	inactive	inactive	
CCN(CC)C(=O)SCc1ccc(Cl)cc1	inactive	inactive	inactive	inactive	inactive	inactive	inactive	inactive	inactive	inactive
c1ccc(N=Nc2ccccc2)cc1	inactive	inactive	inactive	inactive	inactive	inactive	inactive	inactive	inactive	
C=CCc1ccc(OC)cc1	inactive	inactive	inactive	inactive	inactive	inactive	inactive			
O=[N+]([O-])c1c(Cl)c(Cl)c(Cl)c(Cl)c1Cl	inactive	inactive	inactive	inactive	inactive	inactive	inactive	inactive	30.9 µM (active)	
CCC(C)c1cc([N+](=O)[O-])cc([N+](=O)[O-])c1O (stereo not given)	inactive	inactive	inactive	inactive	inactive	inactive	inactive	inactive	inactive	
CC(C)(C)c1ccccc1O	inactive	inactive	inactive	inactive	inactive	inactive	inactive	inactive	inactive	
O=C1C=CC(=O)C=C1	inactive	inactive	inactive	inactive	inactive	inactive	inactive			
COc1ccc(C(CN(C)C)C2(O)CCCCC2)cc1 (stereo not given)	inactive	inactive	inactive	inactive	inactive	inactive	inactive			

Compound	outcome [1]	outcome [2]	outcome [3]	outcome [4]	outcome [5]	outcome [6]	outcome [7]	Potency [8]	Potency [9]	outcome [10]
Cc1ccc(N)c(N)c1	inactive	inactive	inactive	inactive	inactive	inactive	inactive	inactive	inactive	
C=CC(=O)OCCO		inactive	inactive	inactive	inactive	inactive	inactive	inactive		inactive
CCCCNC(=O)n1c(NC(=O)OC)nc2ccccc21		inactive	inactive	inactive	inactive	inactive	inactive	inactive	inactive	inactive
CCCCOCCOP(=O)(OCCOCCCC)OCCOCCCC		inactive	inactive	inactive	inactive	inactive	inactive	inactive	inactive	inactive
CC(C)N(C(=O)SCC(Cl)=C(Cl)Cl)C(C)C		inactive	inactive	inactive	inactive	inactive	inactive	inactive	inactive	inactive
CCC(C)(C)c1ccc(O)cc1		inactive	inactive	inactive	inactive	inactive	inactive	inactive	inactive	inactive
C=C(C)C(=O)OCC1CO1 (stereo not given)		inactive	inactive	inactive	inactive	inactive	inactive	inactive	inactive	
CCN(N=O)C(N)=O		inactive	inactive	inactive	inactive	inactive	inactive	inactive		inactive
COP(=S)(OC)Oc1cc(Cl)c(Cl)cc1Cl		inactive	inactive	inactive	inactive	inactive	inactive	inactive	inactive	
O=C(CCl)c1ccccc1		inactive	inactive	inactive	inactive	inactive	inactive	inactive	inactive and 54.9 µM (active)	inactive
CCOc1cc(Oc2ccc(C(F)(F)F)cc2Cl)ccc1[N+](=O)[O-]		inactive	inactive	inactive	inactive	inactive	inactive	inactive	inactive	inactive
CCCCN(CCCC)N=O		inactive	inactive	inactive	inactive	inactive	inactive	inactive	inactive	inactive
CNC(=O)Oc1cccc2c1OC(C)(C)O2		inactive	inactive	inactive	inactive	inactive	inactive	inactive		inactive
CC(C)NC(C)C		inactive	inactive	inactive	inactive	inactive	inactive	inactive	inactive	
Cc1cccc(N)c1N		inactive	inactive	inactive	inactive	inactive	inactive	inactive	inactive	inactive
C#CCOS(=O)OC1CCCCC1Oc1ccc(C(C)(C)C)cc1 (stereo not given)		inactive	inactive	inactive	inactive	inactive	inactive	inactive	43.7 µM (active)	inactive
CC1(C)C(C=C(Cl)Cl)C1C(=O)OC(C#N)c1cccc(Oc2ccccc2)c1 (stereo not given)		inactive	inactive	inactive	inactive	inactive	inactive	inactive		inactive
Brc1ccc(Oc2cc(Br)c(Br)cc2Br)c(Br)c1		inactive	inactive	inactive	inactive	inactive	inactive			inactive
Nc1ccc(Cl)c(Cl)c1		inactive	inactive	inactive	inactive	inactive	inactive			
CCCCCCCCCCCOC(=O)c1ccccc1C(=O)OCCCCCCCCCCC		inactive	inactive	inactive	inactive	inactive	inactive	inactive	inactive	

Compound	outcome [1]	outcome [2]	outcome [3]	outcome [4]	outcome [5]	outcome [6]	outcome [7]	Potency [8]	Potency [9]	outcome [10]
Nc1c(Cl)cc([N+](=O)[O-])cc1Cl		inactive	inactive	inactive	inactive	inactive	inactive	inactive	inactive	inactive
O=P(Oc1ccccc1)(Oc1ccccc1)Oc1ccccc1		inactive	inactive	inactive	inactive	inactive	inactive	inactive	inactive	inactive
CCC(C)c1ccc(O)cc1 (stereo not given)		inactive	inactive	inactive	inactive	inactive	inactive	inactive	inactive	inactive
Nc1ccc(Cl)cc1N		inactive	inactive	inactive	inactive	inactive	inactive	inactive	inactive	inactive
Cc1cc(C)cc(C)c1		inactive	inactive	inactive	inactive	inactive	inactive			
Oc1ccc(-c2ccccc2)cc1		inactive	inactive	inactive	inactive	inactive	inactive	inactive		inactive
COP(=S)(OC)Oc1ccc([N+](=O)[O-])cc1		inactive	inactive	inactive	inactive	inactive	inactive			
c1cc(OCC2CO2)ccc1Cc1ccc(OCC2CO2)cc1 (stereo not given)		inactive	inactive	inactive	inactive	inactive	inactive	inactive		inactive
Cc1ccc(OP(=O)(Oc2ccc(C)cc2)Oc2ccc(C)cc2)cc1		inactive	inactive	inactive	inactive	inactive	inactive	inactive	inactive	inactive
Oc1cc(Cl)c(Cl)cc1Cl		inactive	inactive	inactive	inactive	inactive	inactive			inactive
C#C[C@]1(O)CC[C@H]2[C@@H]3CCC4=CC(=O)CC[C@]4(C)[C@H]3CC[C@@]21C		inactive	inactive	inactive	inactive	inactive	inactive	inactive	1.69 µM (active)	
CCN(CC)N=O		inactive	inactive	inactive	inactive	inactive	inactive			
CN(C)c1ccc(C(=O)c2ccc(N(C)C)cc2)cc1			inactive	inactive		inactive		inactive		
c1ccc(P(c2ccccc2)c2ccccc2)cc1		inactive	inactive	inactive	inactive	inactive	inactive	inactive	inactive	inactive
OCC(O)CO								inactive	inactive	
Nn1cnnc1		inactive	inactive	inactive	inactive	inactive	inactive	inactive	inactive	inactive
c1ccc(-c2cccc(-c3ccccc3)c2)cc1		inactive	inactive	inactive	inactive	inactive	inactive			inactive
COC(=O)c1sccc1S(=O)(=O)NC(=O)Nc1nc(C)nc(OC)n1		inactive	inactive	inactive	inactive	inactive	inactive	inactive	inactive	
N#CC(Br)Br		inactive	inactive	inactive	inactive	inactive	inactive	inactive	inactive	inactive

— PubChem BioAssay (Tox21)
